Experimental data from the supplement of paper PMC3334620.
The full ranking holds about 33,000 sequences; the median of “E-score (-0.5 to 0.5)” is about -0.04, and the highest 2% start at about 0.36. The entries come from a sample that favours the highest values as a whole.

Biological target: T1, Hmlalpha2 (UniProt P0CY09)
T1 sequence: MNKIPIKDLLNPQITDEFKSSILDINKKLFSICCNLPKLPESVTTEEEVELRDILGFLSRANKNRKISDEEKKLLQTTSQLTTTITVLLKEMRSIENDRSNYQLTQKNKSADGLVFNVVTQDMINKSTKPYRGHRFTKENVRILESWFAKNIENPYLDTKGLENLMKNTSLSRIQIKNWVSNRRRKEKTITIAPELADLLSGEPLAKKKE
Experiment: PBM E-score (8-mer binding enrichment) (E-score (-0.5 to 0.5)); higher = stronger / more preferred TF binding
Conditions: protein concentration: 200 nM; construct: GST-full length
Experimental: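 Universal 'all 10-mer' protein binding microarrays (Agilent AMADID 015681) probed with GST-tagged S. cerevisiae TFs (full-length or DBD) made by in vitro transcription/translation (PURExpress), about 100-200 nM. Bound TF was detected with fluorescent anti-GST. Each ungapped 8-mer (which stands for itself and its reverse complement) is scored by the PBM enrichment score (E-score), a modified Wilcoxon-Mann-Whitney statistic from -0.5 to +0.5, computed with the Universal PBM Analysis Suite. Scale: above 0.35 generally sequence-specific binding.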

Sequence	PBM E-score
CATGTTAC	0.41
CCTCAGCG	-0.255
CCATATTA	0.063
CGTATACA	0.377
GTGTTTAA	0.351
GAGGCAGA	-0.265
CATAAACA	0.384
AAACCACC	-0.166
CGTGTCAA	0.438
CGACCGAA	-0.0499
GAGCTACC	-0.059
TGGTAAAA	0.266
ACTACATC	0.275
AACATAAA	0.28
AATCATGT	0.409
ACGACATC	0.0415
TAACACAA	0.43
AATTTACC	0.12
ACATAGCC	0.231
CCTCCCGC	-0.0916
ATGTGTAG	0.349
AACCCTGG	-0.204
GCATGCGA	0.0698
GTATGTAA	0.477
GTCACACA	0.15
ATCTGGGG	-0.267

Sequence	PBM E-score
GCAACATA	0.219
ACACCCAT	-0.0488
AGTACAAG	0.267
TGCCTACA	0.0851
AAGTCGCG	0.111
ACCAGGAC	0.0306
CAGACACG	0.0667
CAACATAC	0.303
TTAAACAA	0.274
AGTCTAGG	-0.15
GCTGTAAA	0.336
AGAGTGTA	0.0904
AGTGCATA	0.1
ACATGTCT	0.305
ACACTGTA	0.116
TCATGCCA	0.0681
AGCGAGTC	-0.136
CTGCCTGC	-0.252
CCGGTGCC	-0.378
AAAATCGT	0.0614
AGGGTGTA	0.186
GGCATGTA	0.439
GCAGTTTA	0.00455
CGAATATA	-0.00331
GTAAGTAC	0.234
ACATAACC	0.222

Sequence	PBM E-score
TCTATACA	0.209
GCATGAAC	0.104
GAATTACA	0.444
ATTTGCTG	0.024
ACAGATGC	-0.0548
ATCAAGTA	0.217
CATGTACG	0.372
AGTCGCGA	-0.0755
ACAGTAGC	-0.0946
TCCAAGCA	-0.164
ATCTACGC	0.368
TATTTAAA	0.207
CAAACATG	0.34
CTTTGTAC	0.2
CTTCATTC	-0.149
AGTTAACT	0.129
CCAATACA	0.313
GAGTGTAA	0.295
GGGAGAGA	-0.33
GAATACGC	0.357
CCGCGTTA	0.336
CAGGGGCG	-0.0915
GCTTTAAA	0.095
AGTACATC	0.233
GGCGTGCA	-0.128
GTTACATA	0.421

Sequence	PBM E-score
ATAATACC	0.0152
CATGTAGA	0.472
ATGTAAAA	0.474
CTGTATTA	0.191
GGATGACC	-0.218
ACGTAAGT	0.216
CGGAGAAG	-0.358
ATGTAATG	0.479
ACCGTGTG	0.113
AATGTGTC	0.0899
ACAACATG	0.451
AAGTACAG	0.0583
GTATGCCA	-0.254
ACACGGTA	0.366
ACTCTGTA	0.204
ACGGACAT	-0.0204
CATGTGTA	0.427
ATGTCAAG	0.305
CCTATGAA	-0.065
ATAACATA	0.437
ATATGTTG	0.346
AATACATT	0.329
ATGTGTTG	0.39
AAGTACAA	0.199
CTACACTA	0.208
AAGTAGAG	0.018

Sequence	PBM E-score
CATACACG	0.398
CTTTACGA	0.185
TCCGCCGA	-0.0873
AACACAAC	0.409
CTGTTTAA	0.11
ATCACGAT	-0.0443
CAGGCGAA	0.0909
ATGGCAAA	-0.00556
GTATTAAA	0.307
CAAATGTA	0.35
GGATCCTA	-0.154
ACATGCCG	0.356
CCCAATCC	-0.281
AAGTTAAT	0.187
ACACGCGG	0.324
GTATGTCA	0.352
CCTAGGAA	-0.125
CATTTACA	0.442
ACACGCGT	0.43
ACTCATAC	-0.00755
CCACACAC	0.0345
AACACAGC	0.379
GGCATGCA	0.128
CTATGAAG	-0.149
GTGCATGA	0.0341
ACCTAACT	0.00114

Sequence	PBM E-score
AGGCCAAG	-0.247
TCACATCA	0.00787
ACAGTCTG	-0.159
AAGTTCCG	-0.0355
ACACGCAT	0.388
AACATGTG	0.395
CATGTATC	0.405
CATCGACA	-0.0243
AACCATGA	0.149
CACCGGGC	-0.256
GGTACACA	0.246
AGAAAGTG	-0.223
GATGGTCC	-0.0351
AGTACTAA	0.173
ACATGACT	0.307
CAGTGTGG	-0.13
GCCACCGC	-0.33
ATGCGTAG	0.214
CTAATGTA	0.262
ATATACAT	0.435
GCTGTCCA	-0.0572
AGTTTACG	0.278
ACTACGCT	0.106
ATTTTACA	0.41
CGTAATAG	0.246
CTTACAAG	0.312

Sequence	PBM E-score
ATACACAC	0.429
GACATACA	0.315
ATTACGTC	0.321
AAAACATA	0.39
ACATATTG	0.142
ACGCGTTA	0.342
CCGGGAAG	-0.179
AAGTATTG	0.0978
AACATGCT	0.396
GCACGCCC	-0.0771
CAGTAATG	0.167
GTATAACA	0.378
GAACACGA	0.287
AAGACGAT	0.0721
TAATGTCA	0.155
AGACATGG	0.21
AGAAGGAA	-0.351
CCTTCAAC	0.058
GGTAATTA	0.25
CCTTGTAA	0.454
